The campaign covered roughly 67,000 compounds. About 300 (0.45%) showed an effect of 50% or more. This excerpt belongs to a sample that is enriched for strong results.
These compounds were tested against Polyketide synthase Pks13 (Mycobacterium tuberculosis (strain ATCC 25618 / H37Rv)) (UniProt I6X8D2) (assay: Mycobacterium tuberculosis Polyketide synthase 13 Thioesterase (PKS13)). Details: 30 µM.
Chain of Polyketide synthase Pks13 (Mycobacterium tuberculosis (strain ATCC 25618 / H37Rv)) (I6X8D2 whole entry): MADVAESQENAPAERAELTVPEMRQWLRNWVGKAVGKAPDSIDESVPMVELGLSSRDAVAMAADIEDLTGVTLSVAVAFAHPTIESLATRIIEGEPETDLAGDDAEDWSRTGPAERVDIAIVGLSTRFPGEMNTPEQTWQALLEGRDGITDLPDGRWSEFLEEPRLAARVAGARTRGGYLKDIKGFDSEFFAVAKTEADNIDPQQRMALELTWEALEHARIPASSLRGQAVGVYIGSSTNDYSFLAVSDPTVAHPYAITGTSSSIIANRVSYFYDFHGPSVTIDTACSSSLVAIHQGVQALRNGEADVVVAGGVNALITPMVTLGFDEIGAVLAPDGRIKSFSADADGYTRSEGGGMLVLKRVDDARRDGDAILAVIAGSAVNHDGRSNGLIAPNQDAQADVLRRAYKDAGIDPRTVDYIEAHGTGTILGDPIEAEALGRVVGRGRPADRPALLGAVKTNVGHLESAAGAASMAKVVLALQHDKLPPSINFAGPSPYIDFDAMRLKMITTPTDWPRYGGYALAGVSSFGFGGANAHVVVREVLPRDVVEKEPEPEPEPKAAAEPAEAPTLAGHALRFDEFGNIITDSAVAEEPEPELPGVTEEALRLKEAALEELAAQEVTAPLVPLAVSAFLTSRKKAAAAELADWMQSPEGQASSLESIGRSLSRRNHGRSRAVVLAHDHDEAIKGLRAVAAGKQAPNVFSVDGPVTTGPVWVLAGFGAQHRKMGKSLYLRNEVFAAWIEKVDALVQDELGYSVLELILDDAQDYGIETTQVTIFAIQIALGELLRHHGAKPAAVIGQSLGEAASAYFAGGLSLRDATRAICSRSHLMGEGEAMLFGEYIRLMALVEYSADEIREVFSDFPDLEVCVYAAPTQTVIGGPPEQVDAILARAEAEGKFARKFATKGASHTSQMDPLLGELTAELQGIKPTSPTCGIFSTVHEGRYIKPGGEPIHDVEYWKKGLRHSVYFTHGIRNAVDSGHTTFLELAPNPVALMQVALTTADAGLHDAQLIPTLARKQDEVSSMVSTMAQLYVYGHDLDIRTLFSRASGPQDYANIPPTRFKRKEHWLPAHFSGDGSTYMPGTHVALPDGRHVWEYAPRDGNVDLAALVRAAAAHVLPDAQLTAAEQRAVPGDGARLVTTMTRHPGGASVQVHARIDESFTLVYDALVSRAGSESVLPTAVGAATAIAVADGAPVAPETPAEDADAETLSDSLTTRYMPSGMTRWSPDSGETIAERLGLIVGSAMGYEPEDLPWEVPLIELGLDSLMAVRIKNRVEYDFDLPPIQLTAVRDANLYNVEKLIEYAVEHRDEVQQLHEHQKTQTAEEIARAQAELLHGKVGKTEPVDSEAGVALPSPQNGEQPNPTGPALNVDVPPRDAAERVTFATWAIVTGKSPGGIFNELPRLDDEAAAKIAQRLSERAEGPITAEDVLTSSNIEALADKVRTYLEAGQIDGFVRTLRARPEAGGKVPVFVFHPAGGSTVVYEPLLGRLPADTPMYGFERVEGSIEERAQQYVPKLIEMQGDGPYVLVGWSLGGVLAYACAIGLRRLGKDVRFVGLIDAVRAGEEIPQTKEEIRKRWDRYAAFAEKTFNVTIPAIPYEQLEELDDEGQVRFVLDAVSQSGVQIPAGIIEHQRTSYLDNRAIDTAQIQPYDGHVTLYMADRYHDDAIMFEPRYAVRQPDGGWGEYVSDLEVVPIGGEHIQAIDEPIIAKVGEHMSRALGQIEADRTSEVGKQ
Format: functional
Set-up: scale not given: in the data most compounds retested in dose-response had high values
Compound `CC(=O)NCCNC(=O)c1sc(-c2ccc(Cl)cc2)nc1C` has a Percent Effect of -15.5%. In the case of `O=S(=O)(NC[C@H]1C[C@@H]2CCN1C[C@@H]2CN1CCCC1)c1ccc(Cl)cc1`, the Percent Effect is reported as 2.53%. For `COCc1nc(C(=O)N2CCCC2c2ccncc2)cs1` (stereo unspecified), the Percent Effect was -19.5%. Compound `CCCSCC(=O)N1C[C@H]2CC[C@@H]1CN(c1ncccn1)C2` has a Percent Effect of -17%. In the case of `O=C(c1ccc(-n2ccnc2)cc1)N1CCCC1`, the Percent Effect is reported as -36.5%. `CC(=O)N1CCCC1c1cccc(Cc2ccccc2F)n1` (stereo unspecified) gave a Percent Effect of -41.9%. For `CNC(=O)[C@@]12CCCN(c3ncccn3)[C@@H]1CN(c1ncc(C)cn1)C2`, the Percent Effect was -27.3%. With `Cc1nc(COC[C@@H]2CC[C@H]3[C@H](CCN3c3ncccn3)O2)cs1` the Percent Effect was -28.4%. With `Fc1ccc(CN2CCO[C@H]3[C@H](Oc4ccccn4)CC[C@@H]32)cc1` the Percent Effect was 13.6%. `Cc1ccoc1C(=O)N1CC[C@@H]2CN(C3CCOCC3)CCO[C@@H]2C1` was tested, and the Percent Effect was -13.2%. Compound `CCOc1cccc(NS(=O)(=O)c2cc(C(=O)O)cs2)c1` has a Percent Effect of 0.586%. For `Cc1cc(N2CCCC2c2cnccn2)ncn1` (stereo unspecified), the Percent Effect was -32.2%. In the case of `O=C(c1cc2cc(F)ccc2[nH]1)N1CCC(Nc2ccc(F)cc2)CC1`, the Percent Effect is reported as 70.6%. For `O=C(NCC1CC1)[C@@H]1CCO[C@@H]2CCN(Cc3ccc(F)cc3)C[C@H]21`, the Percent Effect was -0.289%. `Cc1ccn2c(=O)cc(CSCC(=O)Nc3nnc(C(C)C)s3)nc2c1` gave a Percent Effect of -42%. With `O=C(COC1CCCC1)N1C[C@@H]2COC[C@]2(COc2cccnc2)C1` the Percent Effect was -18%. `O=C(O)C1c2nc[nH]c2CCN1Cc1ccccc1-c1ccccc1` (stereo unspecified) was tested, and the Percent Effect was 62.3%. With `O=C(c1cccnc1)N1CCN2C(=O)N(Cc3ccc(F)cc3)C[C@H]2C1` the Percent Effect was 2.86%. Work on `O=C([C@H]1COC[C@H]2CN(C3CCCC3)C[C@H]21)N1CCCCO1` yielded a Percent Effect of -0.965%. Work on `Cc1cccc(OC2CCN(c3ccc(C#N)cn3)CC2)n1` yielded a Percent Effect of 22.3%. `CCC(=O)N1CCN(Cc2cnc(C)nc2)[C@H]2CS(=O)(=O)C[C@H]21` showed a Percent Effect of -6.93%. `O=C(c1ccc(-n2cc(Br)cn2)cc1)N1CCN(c2cnccn2)CC1` was tested, and the Percent Effect was 81.5%. `COc1ccc(-c2ccnc3nc(N4CCCCC4)[nH]c(=O)c23)cc1` gave a Percent Effect of 75%. With `CC1(C)OCC(CNC(=O)c2cnn(-c3ccc(Cl)cc3)c2N)O1` (stereo unspecified) the Percent Effect was -15.3%. `c1cc(CN2C[C@H](OCC3CCOCC3)[C@H]3COC[C@H]32)cs1` was tested, and the Percent Effect was 1.55%. For `O=C(C[C@H]1[C@H]2CN(c3ncccn3)C[C@@H]12)Nc1cccnc1`, the Percent Effect was -4.86%. With `CC(=O)N1CCCC(c2ccc(Br)cn2)C1` (stereo unspecified) the Percent Effect was -6.19%. `CCC(C)NC(=O)c1ccc(-c2ccco2)[nH]c1=O` (stereo unspecified) was tested, and the Percent Effect was 7.06%. `CC(=O)N1CCN2C(=O)N(Cc3ccc(F)cc3)C[C@H]2C1` was tested, and the Percent Effect was -33.1%. In the case of `c1ccc(COC[C@H]2CC[C@H]3[C@H](CCN3c3ncccn3)O2)nc1`, the Percent Effect is reported as -8.11%. Compound `O=C1[C@@H]2CCN(CC3CCOCC3)C[C@@H]2OCCN1c1ccccc1` has a Percent Effect of -30.7%.
